This is part of a sample that, as a whole, favours compounds with a hit. Of some 83,000 tested, about 20% had one in any assay.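 Step 1: grow cells in 96-well plates. Step 2: add test compound at a single concentration. Step 3: incubate 48 h. Step 4: record percent growth.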 A number with no mark means an inactive call. Calls of active or inactive are those of the source. Rule for the calls: active = growth percent below 10; inactive = the rest.
Experiments:
Assay in all cases: NCI-60 one-dose screen, 48 h (100 = growth as untreated, 0 = no growth, -100 = all killed)
Conditions in all cases: 10 µM unless noted
T-47D breast = tested on: T-47D breast
BT-549 breast = tested on: BT-549 breast
MDA-MB-435 melanoma = tested on: MDA-MB-435 melanoma
SW-620 colon = tested on: SW-620 colon
MCF7 breast = tested on: MCF7 breast
HCT-116 colon = tested on: HCT-116 colon
HCC-2998 colon = tested on: HCC-2998 colon
KM12 colon = tested on: KM12 colon

Structure (SMILES)	growth (T-47D breast)	growth (BT-549 breast)	growth (MDA-MB-435 melanoma)	growth (SW-620 colon)	growth (MCF7 breast)	growth (HCT-116 colon)	growth (HCC-2998 colon)	growth (KM12 colon)
COc1ccc(NC(=O)c2ccc(Nc3ncnc4c3cnn4-c3cccc(F)c3)cc2)cc1	96.1%	104%	102%	103%	96.5%	103%	107%	100%
CSc1ccc2c3c(n(C[C@H](O)CO)c(=O)c2c1)-c1ccccc1C3=O	27.3%	46.9%	72%	27.6%	11.5%	-20.6% (active)	88.8%	25.3%
COc1ccc2c(c1)C(C)Cc1c(ncnc1-n1cnc3cc(C)ccc31)N2C (centres undefined)	44.6%	-3.64% (active)	-17.5% (active)	25%	16.1%	6.84% (active)	10.7%	12.2%
CCCn1c(=S)sc2c(NNC(C)=O)nc(C)nc21	78.9%	110%	115%	101%	95.9%	95.3%	94.8%	97%
C#CCOc1ccc2nc(CCl)c(Cl)c(Nc3cccc(C(F)(F)F)c3)c2c1	65.9%	60.6%	84.1%	66.4%	40.7%	64%	98.3%	93.6%
CSc1nc2ccc(C)cc2cc1/C=C1/C=C(c2ccccc2)NC1=O	-0.11% (active)	76%	30.9%	34.9%	48.1%	9.26% (active)	83.4%	70.4%
CCOC(=O)/C=C1\S/C(=N\Nc2cc(=O)[nH]c3ccc(Br)cc23)N(c2ccccc2)C1=O	7.62% (active)	75.1%	94.5%	27.8%	22.2%	27.1%	110%	88.5%
NCCCNc1nc2ccccc2c2c(=O)c3cc(Cl)ccc3sc12	-6.77% (active)	83%	-71.1% (active)	-90.6% (active)	-75.4% (active)	-92.5% (active)	-75.6% (active)	-67.4% (active)
CN(C)c1ccc(/C=N\NC(=O)c2ccc3nc(-c4ccc(Cl)cc4)[nH]c3c2)cc1	59.4%	106%	93.9%	46.3%	17.4%	48.6%	79%	64.9%
N[C@@H]1CCC[C@H]1NCCCCN1C(=O)c2cccc3cc([N+](=O)[O-])cc(c23)C1=O	38.1%	69.7%	43.4%	23.8%	17.2%	11.3%	48%	33.1%
CCN1C(=O)N(CC)C2C1NN=c1s/c(=C\c3ccc(OC)cc3)c(=O)n12 (centres undefined)	57.3%	9.76% (active)	-23.7% (active)	22.8%	14.4%	9.53% (active)	15.4%	10.5%
COc1cc2c(cc1-c1c(C)noc1C)ncc1nc(CN3CCOCC3)n([C@H](C)COC(F)F)c12	13%	55.5%	35.8%	62.9%	13.2%	41.3%	32%	34.9%
CNC(=O)c1cc(Oc2ccc3c(c2)sc2nc(-c4cc(C(F)(F)F)cc(C(F)(F)F)c4)cn23)ccn1	30.6%	52.9%	60.8%	64.9%	51.1%	36.3%	74.3%	69.5%
Cn1cc(-c2nc3c(F)cc4[nH]ncc4c3c3c2CCCC3)c(C(F)(F)F)n1	39.9%	4.21% (active)	14%	18.6%	24.6%	15.1%	65.3%	24.2%
COc1ccc(-c2cc(-c3cccnc3)nc3sc4c(N)c(C(C)=O)c(-c5ccccc5)nc4c23)cc1OC	59.4%	34.9%	45.7%	109%	65.3%	67.6%	80.1%	76.2%
CN1C(=O)N2CN3CCCN(C3)CN3C(=S)NC1C23 (centres undefined)	105%	117%	106%	101%	95.4%	106%	103%	104%
CC(C)NS(=O)(=O)/N=C1\NC(=O)NC1=C(Cl)Cl	79.7%	104%	94.3%	103%	82.7%	102%	110%	85.4%
CCOC(=O)c1cnn(CC(C)O)c1NC(=O)NCc1ccccc1C(F)(F)F (centres undefined)	105%	91.4%	104%	105%	95.5%	84.8%	93.8%	99.4%
COc1ccc(-c2cc(C(=O)N3N=C(c4ccc(N)cc4)CC3c3ccc(Cl)cc3)c3cc(OC)ccc3n2)cc1 (centres undefined)	66.7%	29.8%	9.88% (active)	35.5%	38.6%	1.85% (active)	83.3%	52.3%
COc1cc(-c2nccc3[nH]c(-c4cccc5[nH]ccc45)nc23)cc(OC)c1OC	39.9%	42.5%	1.47% (active)	27%	9.9% (active)	4.28% (active)	21.6%	16.9%
COc1ccc2cc(-c3nc4ccc(C)cn4c3NCc3ccco3)c(=O)[nH]c2c1	47.1%	66.1%	86.8%	87.1%	74.1%	57.5%	95.6%	77.7%
Cc1cc(NCCCNc2ccnc3cc(Cl)ccc23)nc(Nc2ccc(C(=O)N3CCCCC3)cc2)n1	-32.8% (active)	69.8%	-72.5% (active)	-0.272% (active)	6.95% (active)	-38.3% (active)	0.124% (active)	26.1%
CCOC(=O)CNC1=C(Cl)C(=O)N(Cc2ccc(Cl)cc2)C1=O	93.3%	109%	105%	99.8%	99.7%	102%	103%	110%
Cc1nc2sc(C(=O)Nc3cccc4ccccc34)c(N)c2cc1C(=O)c1ccccc1	53.7%	15.2%	-53% (active)	21.9%	17.9%	11.3%	10.3%	19.1%
COC(=O)Cn1c2c(c3c(OC)cccc31)C(=O)c1ccccc1-2	89.7%	103%	112%	96.9%	85.9%	89.1%	89.8%	107%
CN(C)CCn1c(=O)c2ccccc2n2nc3ccccc3c12	99.8%	103%	100%	64.2%	72.6%	71.1%	99.8%	95%
O=C(O)c1cn(C2CC2)c2cc(N3CCN(C(=O)N/N=C/c4cccc5ccccc45)CC3)c(F)cc2c1=O	89.9%	6.18% (active)	104%	109%	98.2%	14.8%	107%	101%
CCCN(CCSSCCNc1nc(N(C)O)nc(N(C)O)n1)c1nc(N(C)O)nc(N(C)O)n1	61.9%	7.99% (active)	95.1%	75.1%	83.2%	41%	59.8%	48.2%

Reference: PubChem BioAssay (NCI)
